The results in this text go back to PubChem BioAssay (NCATS).

The subject of one test is Tov-21-G. The test is described as follows: Primary qHTS to identify gynecologic anti-cancer compounds using libraries of approved drugs and bioactive compounds (AID 1345084). Further: on the % scale 0 is the no-effect control and ±100 the full control effect; nearly all actives have a fitted effect of over 55% in size. Particulars: Gynecologic cancer cell panel viability, ATPlite luminescence, 48 h; series mostly up to 57.5 µM. The method, boiled down: (§1)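 Five-concentration response, 48 h; readout is ATP-driven luciferase luminescence.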

A further test deals with Tov112D. The test is described as above. Particulars: Gynecologic cancer cell panel viability, ATPlite luminescence, 48 h; series mostly up to 57.5 µM. The procedure, abridged:
as §1

Test [1] can be described thus: Drug repurposing screens with cells derived from glioblastoma tumor samples (AID 1345199). Further: nearly all actives have a fitted effect of over 40% in size. Further: potency means the concentration at half of the fitted maximal effect. On activity, negative = cell killing: on the % scale 0 is the no-effect control and ±100 the full control effect. The conditions noted are these: GBM patient neurospheres viability, ATP luminescence, 48 h. The procedure, abridged:
(§2)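 Four patient lines of CD133+ GBM neurospheres were screened at several concentrations; hits were retested in those lines plus three slower-growing GBM lines, using 48-hour treatment and ATP-based viability.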

The next test relates to astro. The test is described as above. Particulars: viability, ATP luminescence, 48 h; series mostly up to 45.9 µM. The method, boiled down: as §2
For test [2], the target named is Nuclear receptor subfamily 1 group I member 2 (Rattus norvegicus) (UniProt Q9R1A7). The test is described as follows: qHTS assay for small molecule activators of the rat pregnane X receptor (rPXR) signaling pathway (AID 651751; call rule not given here; further: 0% is about no effect). The conditions noted are these: rPXR reporter cells, luciferase (One-Glo), 24 h.
A short description of test [3]: qHTS assay for small molecule activators of the human pregnane X receptor (PXR) signaling pathway (AID 720659; call rule not given here; further: 0% is about no effect).
The next test has as its system SKOV3. The test is described as follows: Primary qHTS to identify gynecologic anti-cancer compounds using libraries of approved drugs and bioactive compounds (AID 1345084). Further: on the % scale 0 is the no-effect control and ±100 the full control effect; nearly all actives have a fitted effect of over 55% in size. The conditions noted are these: Gynecologic cancer cell panel viability, ATPlite luminescence, 48 h; series mostly up to 57.5 µM. The procedure, abridged:
as §1

Where [4] appears, read: at 20 µM (top of the series), tumour line C.
The mark [5] stands for this setting: at 21.2 µM (top of the series), tumour line B.
The mark [6] stands for this setting: at 21.2 µM (top of the series), tumour line D.
The mark [7] stands for this setting: at 21.3 µM (top of the series), tumour line A.
[8] abbreviates: at 45.9 µM (top of the series), tumour line B.
The mark [9] stands for this setting: at 45.9 µM (top of the series), tumour line D.
Where [10] appears, read: at 46 µM (top of the series), tumour line A.
The mark [11] stands for this setting: at 46.1 µM (top of the series), tumour line C.

Values without a mark were called inactive. Results filed as inconclusive are left out. The source made the active and inactive calls. Unless noted, the call rests on the fitted dose curve; in most records, active means well fitted curve in the direction sought with a large enough effect; inconclusive means small, poorly fitted or top-dose-only effect, or another doubt; inactive means no such curve, though single readings can be large; an effect the other way counts as inactive or inconclusive.

Sequence of Nuclear receptor subfamily 1 group I member 2 (Rattus norvegicus) (Q9R1A7 whole entry, looked up): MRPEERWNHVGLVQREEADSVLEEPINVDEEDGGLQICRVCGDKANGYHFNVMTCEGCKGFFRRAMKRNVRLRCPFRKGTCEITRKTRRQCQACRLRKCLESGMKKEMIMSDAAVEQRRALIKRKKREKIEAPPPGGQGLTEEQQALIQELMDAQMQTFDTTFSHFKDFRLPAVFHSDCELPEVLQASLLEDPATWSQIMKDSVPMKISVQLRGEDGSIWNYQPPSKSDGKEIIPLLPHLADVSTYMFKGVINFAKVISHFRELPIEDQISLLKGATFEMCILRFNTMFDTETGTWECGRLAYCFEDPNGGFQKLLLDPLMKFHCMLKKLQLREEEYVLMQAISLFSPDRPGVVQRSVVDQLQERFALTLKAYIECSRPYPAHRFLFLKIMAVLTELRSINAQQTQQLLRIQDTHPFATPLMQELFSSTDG

`CC(=O)[C@@]1(O)CC[C@H]2[C@@H]3C[C@H](C)C4=CC(=O)C=C[C@]4(C)[C@@]3(F)[C@@H](O)C[C@@]21C`: the call in the test with Tov-21-G and with Tov112D was inactive. The activity, negative = cell killing in test [1] (setting [4]) is -10.6%; in test [1] (setting [5]), 4.4%; in test [1] (setting [6]), -1.22%; in test [1] (setting [7]), 13.1%.

Consider `O=C(O)CNC(=O)c1ccccc1I`, for which the outcome in the test with Tov-21-G, in the test on Tov112D and in the test on astro was inactive. Moreover, the activity, negative = cell killing is -1.24% in test [1] (setting [8]), 4.71% in test [1] (setting [9]), -24.5% in test [1] (setting [10]) and -16.1% in test [1] (setting [11]).

Regarding `COc1ccc(Cc2cnc(N)nc2N)cc1OC`, the result in the test with Tov-21-G, in the test with Tov112D and in the test with astro was inactive. The results for the activity, negative = cell killing in test [1] (setting [8]), in test [1] (setting [9]) and in test [1] (setting [11]) were 11%, -18.1% and -4.34%, respectively.

Regarding `CC(CSC(=O)c1ccccc1)C(=O)N1C[C@@H](Sc2ccccc2)C[C@H]1C(=O)O` (stereo partly specified), the call in the test on Tov-21-G, with Tov112D and with astro was inactive. The activity, negative = cell killing in test [1] (setting [8]) was -5.59%; in test [1] (setting [9]) it was 5.1%; in test [1] (setting [10]) it was -20.1%; in test [1] (setting [11]), -14.7%.

With `Cc1cc(=O)[nH]c(=S)[nH]1`, the outcome (with Tov-21-G; with Tov112D; in the test on astro; in test [3]) was inactive. Also, the figures for the activity, negative = cell killing in test [1] (setting [8]), in test [1] (setting [9]) and in test [1] (setting [11]) were -11.2%, 2.62% and -26.3%, respectively. Further, the max response in test [2] was -6.87%.

With `CC(=O)N1C[C@H](O)C[C@H]1C(=O)O`, the call in the test on Tov-21-G, with Tov112D and with astro was inactive. Moreover, the activity, negative = cell killing in test [1] (setting [8]) is -12.7%; in test [1] (setting [9]), 12.1%; in test [1] (setting [10]) it was -19.6%; in test [1] (setting [11]) it was -5.75%.

Turning to `Cc1c(Cn2ccnc2)c2ccccc2n1CCC(=O)O`, the result in the test with Tov-21-G, with Tov112D and in the test on astro was inactive. The activity, negative = cell killing in test [1] (setting [8]) was 1.3%; in test [1] (setting [9]), -4.06%; in test [1] (setting [10]) it was -28%; in test [1] (setting [11]) it was -6.27%.

As to `Cc1ccc2c(c1)c1c3n2CCNC3CCC1` (stereo unspecified), the molecule was called inactive with Tov-21-G and in the test on Tov112D.

In the case of `Nc1ncnc2c1ncn2[C@@H]1O[C@H](COP(=O)(O)O)[C@@H](O)[C@H]1O`, the molecule was classed as inactive with Tov-21-G, with Tov112D and with astro. In addition, the activity, negative = cell killing in test [1] (setting [8]) is 4.49%; in test [1] (setting [9]) it was 20.2%; in test [1] (setting [10]), -19.3%; in test [1] (setting [11]), -13.6%.

With `OCc1ccc(Cl)cc1Cl`, the call in the test with Tov-21-G, in the test on Tov112D and in the test on astro was inactive. The activity, negative = cell killing in test [1] (setting [8]) is -6.96%; in test [1] (setting [9]) it was -3.9%; in test [1] (setting [10]) it was -3.28%; in test [1] (setting [11]) it was 6.97%.

Turning to `C/C=C1\[C@H]2C=C(C)C[C@]1(N)c1ccc(=O)[nH]c1C2`, the result in the test on Tov-21-G and in the test with Tov112D was inactive. In addition, the activity, negative = cell killing in test [1] (setting [8]) was -6.65%; in test [1] (setting [9]) it was -6.44%; in test [1] (setting [10]), -18.8%; in test [1] (setting [11]), 3.14%.

Consider `O=C(CCBr)N1CCN(C(=O)CCBr)CC1`, for which the result with Tov-21-G, with Tov112D and in the test on astro was inactive. Further, the activity, negative = cell killing was -9.14% in test [1] (setting [8]), -7.7% in test [1] (setting [9]) and -5.97% in test [1] (setting [11]).

In the case of `CC[N+](C)(CC)CCOC(=O)C1c2ccccc2Oc2ccccc21`, the outcome in the test with Tov-21-G and in the test on Tov112D was inactive. Further, the activity, negative = cell killing in test [1] (setting [8]) was -11.7%; in test [1] (setting [9]), 10.5%; in test [1] (setting [10]) it was -6.39%; in test [1] (setting [11]), -9.49%.

On to `Cc1c(NC(=O)c2cccnc2)c(=O)n(-c2ccccc2)n1C`, for which the molecule was called inactive in the test with Tov-21-G, in the test on Tov112D and in the test on astro. Besides, the activity, negative = cell killing in test [1] (setting [4]) was -4.61%; in test [1] (setting [5]), 2.25%; in test [1] (setting [6]), 12.3%; in test [1] (setting [7]), -13.1%.

As to `O=C1c2cccc(O)c2C(=O)c2c(O)cccc21`, the molecule was classed as inactive (in the test with SKOV3; with Tov-21-G; in the test on Tov112D; in the test on astro; in test [3]). Also, the activity, negative = cell killing in test [1] (setting [11]) was -4.97%. Moreover, in test [1] (tumour line A), the Potency is 11.2 µM (active). The max response in test [2] was 4.48%.

On to `Cc1ncc(CO)c(CN)c1O`, for which the molecule was called inactive in the test on Tov-21-G, in the test on Tov112D and in the test with astro. Besides, the activity, negative = cell killing in test [1] (setting [8]) was 0.478%; in test [1] (setting [9]), 6.58%; in test [1] (setting [10]), -23.9%; in test [1] (setting [11]), -87%.

On to `Cc1c(NC(C)C)c(=O)n(-c2ccccc2)n1C`, for which the call in the test on Tov-21-G, with Tov112D and with astro was inactive. In addition, the values for the activity, negative = cell killing in test [1] (setting [8]), in test [1] (setting [9]) and in test [1] (setting [11]) were 0.947%, -9.1% and -2.3%, respectively.

`O=C(O)C(S)C(S)C(=O)O` (stereo unspecified): the result in the test on SKOV3, with Tov-21-G, in the test with Tov112D and with astro was inactive.

In the case of `O=C(O)COC(=O)Cc1ccccc1Nc1c(Cl)cccc1Cl`, the call in the test with Tov-21-G, in the test on Tov112D and in the test with astro was inactive. For the same molecule, the activity, negative = cell killing was -2.19% in test [1] (setting [4]), -12.4% in test [1] (setting [5]), -4.64% in test [1] (setting [6]) and -12.9% in test [1] (setting [7]).
